Records with an inconclusive call do not appear. Active and inactive are the calls of the source. Calls follow the shape of the dose curve; as a rule, active = well fitted curve in the direction sought with a large enough effect in the signal ratio (not every such curve was filed as active); inconclusive = small, poorly fitted or top-dose-only effect, or effect the other way, or a change in a side signal; inactive = no such curve, though single readings can be large or run the other way; the % refers to the signal ratio.
Target: Tyrosine-protein phosphatase non-receptor type substrate 1 (Homo sapiens) + Leukocyte surface antigen CD47 (Homo sapiens) (UniProt P78324+Q08722)
Experiment: CD47-SIRPalpha protein protein interaction - HTRF assay qHTS validation (AID 1347058); also: 0% is about no effect
Conditions: TR-FRET HTRF CD47-His / biotin-SIRPalpha binding, ratio 665/615; series mostly up to 38.3 µM; activity change, negative = inhibition: at the top concentration
Text: SIRPalpha is a myeloid cell expressed immunomodulatory receptor that binds the tumor expressed immune checkpoint CD47. Therapeutic disruption of this interaction leads to immune-mediated tumor rejection. This assay was used to quantitate CD47-SIRPalpha binding biochemically and evaluate chemical libraries for novel CD47-SIRPalpha inhibitors. To recapitulate the biological interaction of CD47 and SIRPalpha, we designed expression constructs to produce their recombinant, soluble, extracellular interaction domains. CD47 was produced with an N-terminal 6His tag. SIRPalpha was produced with an N-terminal Avi-Tag for site-specific biotin incorporation. The CD47-SIRPalpha interaction was measured by TR-FRET using affinity tag linked reagents (anti-6His-Eu donor and streptavidin-XL665 acceptor). SIRPalpha without biotin incorporation was used as a positive control inhibitor.
SEQUENCE No. (e.g., 1, 2, 3, etc.); […] (e.g., Cells, Incubation, Reagent, etc.); VALUE and DESCRIPTION.
1a. Reagent. 3 uL CD47-His (12.5 nM) and Anti-His Eu Donor reagent (0.7 nM) added to respective wells in Assay buffer; white/solid bottom high base, med bind 1536-well plates (Greiner 789075)
1b. Reagent. 2 uL Assay buffer negative control for background fluorescence
2. Reagent. 23 nL library compounds (7-pt, 1:4 intraplate titration series) or DMSO control transferred by Pin Tool
3. Centrifuge. Centrifuge plate for 30 s at 1000 RPM
4. Incubation.#Incubate reagents at room temperature for 30 min, protected from light
5. Reagent. 2 uL SIRPalpha-biotin (100 nM) in Assay buffer
6. Incubation.#Incubate reagents at room temperature for 30 min, protected from light
7. Reagent. 1 uL SAV-XL665 (85 nM) acceptor reagent added to respective wells
8. Centrifuge. Centrifuge plate for 30 s at 1000 RPM
9. Incubation. Incubate reagents at room temperature for 30 min, protected from light
10. Detector. Measure Top TR-FRET on EnVision (Eu/APC filter set); calculate ratio Ch1/Ch2
1. Assay buffer composition.#Phosphate buffered saline (PBS; 10 mM Phosphate, 137 mM NaCl, and 2.7 mM KCl; pH 7.4), 0.05% IGEPAL CA-630
2. 23nL of […] library compounds (7 plates) or DMSO vehicle control transferred to 9 Greiner white/solid bottom high base, TC plates in 7 interplate 1:5 titrations (see Yasgar, A. et al. 2008) with Pintool. Two of the 9 plates are DMSO-only in compound field at beginning and end of compound library-treated plates.
10. Detector settings#Mirror = LANCE/DELFIA Dual Enh; Ex. Filter = UV2[TRF] 320; Em. Filter = APC 665; 2nd Em. Filter = Europium 615; Measurement h = 6.5; Ex. light (%) = 100; Delay = […]; Window t = 100 us; No. Seq. windows = 1; Time between flashes = 2000us; No. of flashes = 100; No. of flashes for 2nd detector = 100; Calculation: "Ratio Ch1/Ch2"

Chain of Tyrosine-protein phosphatase non-receptor type substrate 1 (Homo sapiens) + Leukocyte surface antigen CD47 (Homo sapiens) (P78324 whole entry, looked up): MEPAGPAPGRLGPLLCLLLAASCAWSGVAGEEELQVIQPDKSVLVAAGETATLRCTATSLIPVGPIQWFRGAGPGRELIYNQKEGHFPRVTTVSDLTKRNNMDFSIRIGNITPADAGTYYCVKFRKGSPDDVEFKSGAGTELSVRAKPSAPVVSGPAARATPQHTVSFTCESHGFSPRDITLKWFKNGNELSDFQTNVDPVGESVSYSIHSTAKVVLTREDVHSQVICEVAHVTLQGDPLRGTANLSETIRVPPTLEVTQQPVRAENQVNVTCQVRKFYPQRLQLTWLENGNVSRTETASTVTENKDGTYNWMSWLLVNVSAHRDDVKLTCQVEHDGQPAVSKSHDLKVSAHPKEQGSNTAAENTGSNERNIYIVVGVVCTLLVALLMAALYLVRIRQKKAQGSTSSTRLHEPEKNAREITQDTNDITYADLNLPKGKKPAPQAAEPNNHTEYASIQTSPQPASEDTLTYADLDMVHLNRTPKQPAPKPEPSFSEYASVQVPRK
Chain of Tyrosine-protein phosphatase non-receptor type substrate 1 (Homo sapiens) + Leukocyte surface antigen CD47 (Homo sapiens) (Q08722 whole entry, looked up): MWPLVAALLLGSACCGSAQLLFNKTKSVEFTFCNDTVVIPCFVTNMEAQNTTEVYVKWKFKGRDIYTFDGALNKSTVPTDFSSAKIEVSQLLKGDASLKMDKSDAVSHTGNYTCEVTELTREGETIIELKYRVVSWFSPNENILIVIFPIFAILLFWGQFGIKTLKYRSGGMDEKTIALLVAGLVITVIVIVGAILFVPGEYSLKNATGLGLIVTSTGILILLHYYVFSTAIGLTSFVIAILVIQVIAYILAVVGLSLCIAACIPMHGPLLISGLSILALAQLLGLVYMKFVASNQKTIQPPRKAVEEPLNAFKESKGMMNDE

SMILES | activity change, negative = inhibition
CNCCC=C1c2ccccc2CCc2ccccc21 | -1.82% (inactive)
CC1(C)CCC(NC(=O)[C@@H](N)CCC(=O)O)CC1 | 6.66% (inactive)
CCCC1O[C@@H]2C[C@H]3[C@@H]4CCC5=CC(=O)C=C[C@]5(C)[C@H]4[C@@H](O)C[C@]3(C)[C@]2(C(=O)CO)O1 (stereo not given in full) | 0.21% (inactive)
CNCCC(Oc1ccccc1C)c1ccccc1 (stereo not given) | -2.13% (inactive)
CC(C)COC(=O)OCN1C(=O)CN(CCN2CC(=O)N(COC(=O)OCC(C)C)C(=O)C2)CC1=O | -1.32% (inactive)
CC(=O)O[C@H]1C[C@@H]2CC[C@@H]3[C@H](CC[C@@]4(C)[C@H]3C[C@H]([N+]3(C)CCCCC3)[C@@H]4OC(C)=O)[C@@]2(C)C[C@@H]1[N+]1(C)CCCCC1 | -0.267% (inactive)
O=C(O)c1cc2cc(Cc3cccnc3)ccc2o1 | -5.92% (inactive)
COc1cc2c(cc1O)CC[C@@H]1[C@@H]2CC[C@]2(C)[C@@H](O)CC[C@@H]12 | -0.346% (inactive)
N[C@@H](Cc1cnc[nH]1)C(=O)O | -2.47% (inactive)
C1CCc2nnnn2CC1 | -3.25% (inactive)
C[C@@H]1C(=O)NC2=Nc3cccc(Cl)c3CN21 | 0.109% (inactive)
C[N+]1(CCCCC[N+]2(C)CCCC2)CCCC1 | 0.952% (inactive)
CC(CCc1ccccc1)NCC(O)c1ccc(O)c(C(N)=O)c1 (stereo not given) | 2.96% (inactive)
CCCn1c(=O)[nH]c(=O)c2[nH]cnc21 | -0.999% (inactive)
Nc1cc(Cl)c(NC2=NCCN2)c(Cl)c1 | -1.53% (inactive)
CN1C2CCC1CC(OC(=O)c1c[nH]c3ccccc13)C2 (stereo not given) | -1.25% (inactive)
CC[C@H](C)C(=O)O[C@H]1CCC=C2C=C[C@H](C)[C@H](CC[C@@H]3C[C@@H](O)CC(=O)O3)[C@H]21 | 0.138% (inactive)
N[C@H](CO)C(=O)O | -11.7% (inactive)
O=C1CCC(c2ccc(-n3ccnc3)cc2)=NN1 | -1.85% (inactive)
Oc1ccc(O)cc1 | 14.3% (inactive)

Reference: PubChem BioAssay (NCATS)
